This note sets out measurements from PubChem BioAssay (NCATS).

Records with an inconclusive call do not appear. Active and inactive are the calls of the source. The call rests on the fitted dose curve; in most records, active means well fitted inhibition curve with a large enough effect; inconclusive means small, poorly fitted or top-dose-only effect; inactive means flat fitted curve, though single readings scatter.

Experiment in all cases: qHTS profiling for inhibitors of Plasmodium falciparum proliferation (AID 504749); further: nearly all actives have a fitted effect of over 60% in size
Common to all, as to details: P. falciparum in erythrocytes, SYBR Green DNA, 72 h; series mostly up to 28.7 µM

In one experiment the test system is ATS189. In outline:
(§1)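 Each compound contacts P. falciparum-infected red blood cells for 72 h at 37 C; lysis buffer (Tris, EDTA, saponin, Triton X, SYBR Green I) is added and fluorescence measured next morning; values normalized to controls.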

A further experiment relates to ATS95. In outline:
as §1

The subject of another experiment is C2A. The method in brief:
as §1

The next experiment concerns CP191. The method in brief: as §1
For the next experiment, the system named is CP192. The method in brief:
as §1

The test system of the next experiment is CP194. The method in brief:
as §1

The test system of the next experiment is CP201. The method in brief: as §1
A further experiment relates to CP203. The method in brief:
as §1

For another experiment, the system named is CP215. The method in brief: as §1
Another experiment relates to CP217. The method in brief:
as §1

The test system of the next experiment is CP237. The method in brief:
as §1

A further experiment relates to CP238. The method in brief: as §1
The subject of another experiment is CP252. In outline:
as §1

Another experiment has as its system CP256. The method in brief: as §1
A further experiment relates to CP260. In outline:
as §1

Another experiment concerns CP185. In outline:
as §1

The test system of a further experiment is CP247. In outline:
as §1

In the next experiment the test system is CP250. In outline:
as §1

The test system of the next experiment is CP262. In outline: as §1
The next experiment has as its system CP211. The method in brief:
as §1
Potency means the concentration at half of the fitted maximal effect.

For `CC[N+](C)(CC)CCOC(=O)C(O)(c1ccccc1)C1CCCCC1` (configuration not stated), the Potency result with ATS189, with ATS95, in the experiment on C2A, in the experiment on CP191, with CP192 and in the experiment on CP194 was “inactive” in each case. Besides, the Potency result with CP201, in the experiment on CP203, in the experiment on CP215, with CP217, with CP237 and with CP238 was “inactive” throughout. In addition, the Potency result in the experiment on CP252, with CP256 and in the experiment with CP260 was “inactive” in each case.

In the case of `Cc1cc(NS(=O)(=O)c2ccc(N)cc2)nc(C)n1`, the Potency entry with ATS189, in the experiment on ATS95, with C2A, in the experiment with CP185, in the experiment with CP191 and with CP192 was “inactive” each time. Besides, the Potency entry in the experiment with CP194, in the experiment on CP201, with CP203, in the experiment on CP215, with CP217 and in the experiment on CP237 was “inactive” throughout. Further, the Potency entry with CP238, in the experiment with CP247, in the experiment on CP250, in the experiment on CP252, in the experiment with CP256 and in the experiment on CP260 was “inactive” in each case. Also, the Potency result with CP262 is “inactive”.

`CCOC(=O)C(C#N)=C(c1ccccc1)c1ccccc1`: the Potency result with ATS189, in the experiment on ATS95, with C2A, in the experiment with CP185, in the experiment on CP191 and in the experiment with CP194 was “inactive” in each case. The Potency result with CP201, in the experiment with CP203, in the experiment on CP211, in the experiment with CP215, with CP217 and in the experiment on CP237 was “inactive” each time. Further, the Potency entry in the experiment on CP238, in the experiment with CP247, in the experiment on CP250, in the experiment on CP252, in the experiment on CP256 and in the experiment on CP260 was “inactive” in each case. Moreover, in the experiment with CP262, the Potency entry is “inactive”.

Consider `O=C(O)c1ccc(S(=O)(=O)N(Cl)Cl)cc1`, for which the Potency entry in the experiment on ATS189, in the experiment with ATS95, with C2A, in the experiment on CP185, with CP191 and with CP192 was “inactive” each time. For the same compound, the Potency result in the experiment with CP194, with CP203, in the experiment with CP211, in the experiment with CP215, in the experiment on CP217 and in the experiment with CP237 was “inactive” throughout. In addition, the Potency entry with CP238, with CP247, in the experiment with CP250, with CP252, in the experiment with CP256 and with CP260 was “inactive” throughout.

On to `O=[N+]([O-])c1cccc(S(=O)(=O)NCCNS(=O)(=O)c2cccc([N+](=O)[O-])c2)c1`, for which the Potency result with ATS189, in the experiment with ATS95, in the experiment with C2A, with CP185, with CP192 and in the experiment with CP194 was “inactive” each time. Besides, the Potency result in the experiment on CP201, in the experiment on CP211, with CP215, in the experiment on CP217, in the experiment with CP238 and with CP247 was “inactive” throughout. Also, the Potency result in the experiment on CP250, with CP252 and in the experiment with CP256 was “inactive” in each case.

Turning to `CN(C)CCC[C@@]1(c2ccc(F)cc2)OCc2cc(C#N)ccc21`, the Potency result with ATS189, with ATS95, in the experiment with C2A, in the experiment on CP185, with CP192 and in the experiment with CP194 was “inactive” each time. Further, the Potency result with CP201, in the experiment with CP211, in the experiment on CP217, with CP237, in the experiment on CP238 and with CP247 was “inactive” each time. The Potency result in the experiment on CP250, in the experiment on CP252, in the experiment on CP260 and in the experiment on CP262 was “inactive” each time.

On to `CC(=O)NCCCCCC(=O)O`, for which the Potency entry with ATS189, in the experiment on ATS95, in the experiment on C2A, in the experiment with CP185, in the experiment on CP191 and in the experiment with CP192 was “inactive” each time. Further, the Potency result with CP194, with CP201, with CP203, with CP215, in the experiment on CP217 and in the experiment with CP237 was “inactive” in each case. For the same compound, the Potency result in the experiment with CP238, in the experiment on CP247, in the experiment with CP252, with CP256, in the experiment with CP260 and in the experiment with CP262 was “inactive” each time.

As to `O=C(NC1CCN(CCc2c[nH]c3ccccc23)CC1)c1ccccc1`, the Potency result in the experiment with ATS189, in the experiment with ATS95, in the experiment on C2A, in the experiment with CP185, in the experiment on CP192 and with CP194 was “inactive” throughout. Also, the Potency entry in the experiment on CP201, in the experiment on CP211, in the experiment with CP215, in the experiment on CP217, with CP237 and in the experiment with CP238 was “inactive” each time. The Potency entry in the experiment on CP247, in the experiment with CP250, in the experiment on CP252, in the experiment on CP256, in the experiment on CP260 and in the experiment on CP262 was “inactive” throughout. For the same compound, the Potency in the experiment on CP191 was 8.91 µM (active).

For the compound `C#C[C@]1(OC(C)=O)CC[C@H]2[C@@H]3CCC4=C/C(=N/O)CC[C@@H]4[C@H]3CC[C@@]21CC`, the Potency entry in the experiment on ATS189, in the experiment with ATS95, in the experiment on C2A, with CP185, in the experiment on CP191 and in the experiment on CP194 was “inactive” in each case. In addition, the Potency entry in the experiment with CP201, in the experiment on CP203, with CP211, in the experiment on CP215, with CP217 and in the experiment on CP237 was “inactive” in each case. For the same compound, the Potency result in the experiment on CP238, in the experiment with CP247, with CP250, with CP252, in the experiment with CP256 and with CP260 was “inactive” each time. In the experiment with CP262, the Potency result is “inactive”.

Turning to `COc1cc(C)nc(-n2nc(C)cc2OC)n1`, the Potency result in the experiment with ATS189, in the experiment with ATS95, in the experiment on C2A, with CP185, in the experiment with CP191 and in the experiment on CP194 was “inactive” in each case. In addition, the Potency result in the experiment with CP201, in the experiment on CP203, with CP211, in the experiment on CP215, in the experiment with CP217 and with CP237 was “inactive” throughout. Also, the Potency entry in the experiment on CP238, with CP247, with CP250, with CP252, with CP256 and in the experiment with CP260 was “inactive” throughout. The Potency result in the experiment on CP262 was “inactive”.

For the compound `CC(=O)OCC(=O)[C@H]1CC[C@H]2[C@@H]3CCC4=CC(=O)CC[C@]4(C)[C@H]3CC[C@]12C`, the Potency entry in the experiment with ATS189, in the experiment with C2A, in the experiment with CP185, in the experiment on CP191, in the experiment on CP192 and in the experiment on CP194 was “inactive” each time. The Potency entry with CP201, in the experiment on CP203, in the experiment on CP211, in the experiment with CP217, with CP238 and in the experiment on CP247 was “inactive” throughout. The Potency result with CP250, with CP252, with CP256, in the experiment on CP260 and in the experiment with CP262 was “inactive” throughout.

Regarding `CC(C)[N+](C)(C)CC(O)COc1cccc2ccccc12` (configuration not stated), the Potency entry with ATS189, with ATS95, with CP201, in the experiment with CP203, in the experiment with CP217 and in the experiment on CP238 was “inactive” in each case. In addition, the Potency entry in the experiment with CP247, in the experiment on CP252 and in the experiment on CP262 was “inactive” each time.

Take `CCOC(=O)Nc1ccc2c(c1)N(C(=O)CCN1CCOCC1)c1ccccc1S2`: the Potency result with ATS189, with ATS95, in the experiment on C2A, with CP185, with CP192 and in the experiment with CP194 was “inactive” throughout. Besides, the Potency result with CP201, in the experiment with CP203, in the experiment with CP211, in the experiment with CP215, in the experiment with CP217 and in the experiment on CP237 was “inactive” in each case. Moreover, the Potency result in the experiment on CP238, with CP247, with CP250, in the experiment on CP252, in the experiment on CP256 and in the experiment on CP260 was “inactive” in each case. Besides, the Potency entry with CP262 was “inactive”.
